Several values for one entry are separate records, joined by “and”; a condition that tells them apart may be missing. Identical values can stand only once. Inconclusive results are not listed. More than one record can exist for a structure, and the calls need not agree. Activity calls are given as the source filed them. Unless noted, the call rests on the fitted dose curve; in most records, active means well fitted curve in the direction sought with a large enough effect in the repeat runs; inconclusive means weak or mixed curves; inactive means no such curve, though single readings can be large; an effect the other way counts as inactive or inconclusive.
Legend:
[1] = qHTS assay to identify small molecule agonists of H2AX (AID 1224845; active means well fitted activation curve with a large enough effect in the signal ratio in the repeat runs, not every such curve was filed as active; the % refers to the signal ratio; further: potency means the concentration at half of the fitted maximal effect)
How it was run: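 Wild-type CHO-K1 cells plated overnight, then exposed 3 hr at 37C to compounds at 15 concentrations (0.76% DMSO). Lysed, then HTRF anti-pH2AX(S139)-cryptate/anti-H2AX-d2 detection after 24 hr at room temperature; emissions 665 and 620 nm.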

[2] = qHTS assay to identify small molecule agonists of H2AX - cell viability counter screen (AID 1224847; calls by dose curve; further: nearly all actives have a fitted effect of over 30% in size; further: potency means the concentration at half of the fitted maximal effect)
How it was run: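 Compounds tested at 15 concentrations were incubated 3 hr at 37C with wild-type CHO-K1 cells; cellular ATP-based luminescence (CellTiter-Glo) indicated viability.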

[3] = qHTS assay to identify small molecule antagonists of the estrogen related receptor (ERR) signaling pathway from Tox21 library (AID 1224848); further: nearly all actives have a fitted effect of over 50% in size; further: potency means the concentration at half of the fitted maximal effect
How it was run: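 First, 2,000 ERR cells per well were plated and held 6 h at 37 C/5% CO2. Next, compounds in DMSO were pinned in and left 18 h at 37 C. Finally, ONE-Glo was added and luminescence read after 30 min at room temperature.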

[4] = qHTS assay to identify small molecule agonists of the estrogen related receptor (ERR) signaling pathway from Tox21 library (AID 1224849; calls by dose curve; further: nearly all actives have a fitted effect of over 15% in size); conditions: ERR reporter cell line, ONE-Glo luciferase, 18 h
How it was run: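 Quantitative HTS in agonist format: NTP ERR cell line, compounds transferred in DMSO after 6 h plating, 18 h incubation at 37 C, ONE-Glo luminescence endpoint.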

[5] = qHTS RealTime-Glo MT Cell Viability Assay in HepG2 cells - 24 hour (AID 1224867); further: nearly all actives have a fitted effect of over 50% in size; further: potency means the concentration at half of the fitted maximal effect
How it was run: (§1)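 Cell number in HepG2 cultures estimated from NanoLuc luminescence generated by metabolic reduction of a prosubstrate by living cells. The homogeneous, nonlytic format allowed repeated reads at 0, 8, 16, 24, 32 and 40 h of compound exposure.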

[6] = qHTS RealTime-Glo MT Cell Viability Assay in HEK293 cells - 32 hour (AID 1224868); further: nearly all actives have a fitted effect of over 50% in size; further: potency means the concentration at half of the fitted maximal effect
How it was run: (§2)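 Homogeneous bioluminescent viability format in HEK293 cells (600 cells/well). Following 5 h at 37 C/5% CO2, 23 nL compound was pintooled; the signal was measured repeatedly during 40 h incubation.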

[7] = qHTS RealTime-Glo MT Cell Viability Assay in HepG2 cells - 40 hour (AID 1224870); further: nearly all actives have a fitted effect of over 50% in size; further: potency means the concentration at half of the fitted maximal effect
How it was run: (§3)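 HepG2 cells mixed with RealTime-Glo MT reagents (NanoLuc plus cell-permeant prosubstrate) were seeded at 600 cells/well, incubated 5 h at 37 C/5% CO2, then pinned with compounds in DMSO; nonlytic luminescence tracked viability during 40 h treatment.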

[8] = A CellTox Green Cytotoxicity Assay to monitor cytotoxicity in HEK293 cells - 40 hour (AID 1224871); further: nearly all actives have a fitted effect of over 45% in size; further: potency means the concentration at half of the fitted maximal effect
How it was run: (§4)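 Dead-cell fluorescence measured kinetically: asymmetric cyanine dye, HEK293, 600 cells/well, 5 h settle, 23 nL cpd/DMSO, 37 C, reads 0–40 h every 8 h.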

[9] = qHTS RealTime-Glo MT Cell Viability Assay in HEK293 cells - 16 hour (AID 1224872); further: nearly all actives have a fitted effect of over 50% in size; further: potency means the concentration at half of the fitted maximal effect
How it was run: as §2

[10] = qHTS RealTime-Glo MT Cell Viability Assay in HepG2 cells - 8 hour (AID 1224873); further: nearly all actives have a fitted effect of over 55% in size; further: potency means the concentration at half of the fitted maximal effect
How it was run: as §3

[11] = qHTS RealTime-Glo MT Cell Viability Assay in HEK293 cells - 40 hour (AID 1224874); conditions: RealTime-Glo luminescence; max response: stronger effect = lower value; further: nearly all actives have a fitted effect of over 50% in size; further: potency means the concentration at half of the fitted maximal effect
How it was run: (§5)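 600 HEK293 cells per well, dispensed already mixed with RealTime-Glo MT reagents. Compound dosing came 5 h later. The same wells were read for luminescence at 0, 8, 16, 24, 32 and 40 h of exposure at 37 C.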

[12] = A CellTox Green Cytotoxicity Assay to monitor cytotoxicity in HepG2 cells - 16 hour (AID 1224876); further: nearly all actives have a fitted effect of over 45% in size; further: potency means the concentration at half of the fitted maximal effect
How it was run: (§6)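 First, HepG2 cells (600/well) mixed with reagent were plated; second, after 5 h at 37 C they received compounds via pintool; third, fluorescence was measured at 0 h through 40 h at 8 h intervals.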

[13] = qHTS RealTime-Glo MT Cell Viability Assay in HepG2 cells - 32 hour (AID 1224877); further: nearly all actives have a fitted effect of over 55% in size; further: potency means the concentration at half of the fitted maximal effect
How it was run: as §1

[14] = A CellTox Green Cytotoxicity Assay to monitor cytotoxicity in HepG2 cells - 24 hour (AID 1224878); further: nearly all actives have a fitted effect of over 45% in size; further: potency means the concentration at half of the fitted maximal effect
How it was run: as §6

[15] = A CellTox Green Cytotoxicity Assay to monitor cytotoxicity in HepG2 cells - 40 hour (AID 1224879); further: nearly all actives have a fitted effect of over 40% in size; further: potency means the concentration at half of the fitted maximal effect
How it was run: as §6

[16] = A CellTox Green Cytotoxicity Assay to monitor cytotoxicity in HEK293 cells - 0 hour (AID 1224869); further: nearly all actives have a fitted effect of over 50% in size
How it was run: as §4

[17] = A CellTox Green Cytotoxicity Assay to monitor cytotoxicity in HEK293 cells - 24 hour (AID 1224875); further: nearly all actives have a fitted effect of over 45% in size; further: potency means the concentration at half of the fitted maximal effect
How it was run: as §4

[18] = qHTS RealTime-Glo MT Cell Viability Assay in HEK293 cells - 0 hour (AID 1224880)
How it was run: as §5

[19] = A CellTox Green Cytotoxicity Assay to monitor cytotoxicity in HEK293 cells - 32 hour (AID 1224881); further: nearly all actives have a fitted effect of over 40% in size; further: potency means the concentration at half of the fitted maximal effect
How it was run: as §4
On the % scale 0 is the no-effect control and ±100 the full control effect.

CCCCCCCCn1sccc1=O
inactive: Potency [1] | activity change, positive = activation ([4]; at 92.4 µM (top of the series)) -82.6% and -70%
active: Potency [2] 50.6 µM and 26.5 µM | Potency [3] 17.3 µM and 9.05 µM | Potency [5] 43.7 µM and 16.2 µM | Potency [6] 11 µM and 12.9 µM | Potency [7] 43.7 µM and 14.5 µM | Potency [8] 55.1 µM and 20.4 µM | Potency [9] 13.8 µM and 14.5 µM | Potency [10] 43.7 µM and 16.2 µM | Potency [11] 11 µM and 12.9 µM | Potency [12] 55.1 µM and 25.7 µM | Potency [13] 43.7 µM and 16.2 µM | Potency [14] 49.1 µM and 25.7 µM | Potency [15] 43.7 µM and 20.4 µM

Nc1cc(Cl)cc(C(=O)O)c1Cl
inactive: Potency [1] | Potency [2] | Potency [3] | activity change, positive = activation ([4]; at 92.4 µM (top of the series)) 4.39% and 3.97% | Potency [5] | Potency [6] | Potency [16] | Potency [7] | Potency [8] | Potency [9] | Potency [10] | max response [11] 1.89% and 6.4% | Potency [17] | Potency [12] | Potency [13] | Potency [14] | Potency [15] | outcome [18] | Potency [19]

CN(C1CCCCC1)C1CCCCC1
inactive: Potency [1] | Potency [2] | Potency [6] | Potency [16] | Potency [7] | Potency [8] | Potency [9] | Potency [10] | max response [11] -2.03% | Potency [12] | Potency [13] | Potency [14] | Potency [15] | outcome [18] | Potency [19]

CC(C)C1(C)N=C(c2ncccc2C(=O)O)NC1=O (stereo unspecified)
inactive: Potency [1] | Potency [2] | Potency [5] | Potency [6] | Potency [16] | Potency [7] | Potency [8] | Potency [9] | Potency [10] | max response [11] 1.4% | Potency [17] | Potency [12] | Potency [13] | Potency [15] | outcome [18] | Potency [19]

CC(C)(C)CC(C)(C)c1ccc(O)cc1
43.6 µM (active) and inactive: Potency [13]
49 µM (active) and inactive: Potency [7]
active: Potency [1] 89.8 µM | Potency [2] 4.5 µM and 39.1 µM | Potency [8] 30.9 µM and 21.3 µM | Potency [9] 12.3 µM | Potency [10] 21.9 µM | Potency [17] 13.8 µM and 21.3 µM | Potency [12] 27.5 µM and 10.7 µM | Potency [14] 19.5 µM and 13.4 µM | Potency [15] 17.4 µM and 15.1 µM | Potency [19] 12.3 µM and 19 µM
inactive: Potency [6] | Potency [16] | max response [11] -17% | outcome [18]

C[CH2][Hg][S]c1ccccc1C(=O)O
inactive and 16.8 µM (active): Potency [3]
active: Potency [1] 4.01 µM | Potency [2] 17.9 µM and 24.7 µM | Potency [5] 2.19 µM and 2.13 µM | Potency [7] 2.19 µM and 2.39 µM | Potency [8] 6.92 µM and 4.77 µM | Potency [9] 1.23 µM and 2.13 µM | Potency [11] 871 nM and 952 nM | Potency [17] 7.76 µM and 5.35 µM | Potency [12] 3.89 µM and 2.39 µM | Potency [13] 2.19 µM and 2.13 µM | Potency [15] 1.95 µM and 2.13 µM | Potency [19] 7.76 µM and 4.77 µM
inactive: activity change, positive = activation ([4]; at 42.5 µM (top of the series)) -75.4% | activity change, positive = activation ([4]; at 92.4 µM (top of the series)) -77.1% | Potency [16] | outcome [18]

CCCN(CCC)C(=O)Cc1c(-c2ccc(Cl)cc2)nc2ccc(Cl)cn12
active: Potency [6] 5.35 µM | Potency [9] 5.35 µM | Potency [11] 5.35 µM
inactive: Potency [1] | Potency [2] | Potency [5] | Potency [7] | Potency [8] | Potency [17] | Potency [12] | Potency [13] | Potency [14] | outcome [18]

CC(C)CCON=O
inactive: Potency [1] | Potency [2] | Potency [5] | Potency [16] | Potency [7] | Potency [9] | Potency [10] | max response [11] 0.253% | Potency [12] | Potency [13] | Potency [14] | Potency [15] | outcome [18]

O=C1CC[C@@]2(O)[C@H]3Cc4ccc(O)c5c4[C@@]2(CCN3CC2CC2)[C@H]1O5
inactive: Potency [1] | Potency [2] | Potency [5] | Potency [6] | Potency [16] | Potency [7] | Potency [8] | Potency [9] | max response [11] 3.94% | Potency [17] | Potency [12] | Potency [13] | Potency [15] | outcome [18] | Potency [19]

CC(C)[C@@H](C(=O)O[C@@H](C#N)c1cccc(Oc2ccccc2)c1)c1ccc(Cl)cc1
inactive: Potency [1] | Potency [5] | Potency [16] | Potency [7] | Potency [8] | Potency [12] | Potency [13] | Potency [15] | outcome [18] | Potency [19]
49.7 µM (active) and inactive: Potency [10]
active: Potency [2] 16.2 µM | Potency [9] 24.9 µM

CCOP(=O)(SC(C)CC)N1CCSC1=O (stereo unspecified)
inactive: Potency [1] | Potency [2] | Potency [5] | Potency [6] | Potency [16] | Potency [7] | Potency [8] | Potency [9] | max response [11] 15% | Potency [17] | Potency [12] | Potency [13] | Potency [14] | Potency [15] | outcome [18] | Potency [19]

Clc1ccc2ccccc2c1
inactive: Potency [1] | Potency [2] | Potency [5] | Potency [16] | Potency [7] | Potency [10] | Potency [12] | Potency [13] | Potency [14] | Potency [15] | outcome [18]
active: Potency [17] 50.5 µM | Potency [19] 50.5 µM

c1ccc2sc(SNC3CCCCC3)nc2c1
inactive: Potency [1] | Potency [2] | Potency [5] | Potency [6] | Potency [16] | Potency [7] | Potency [8] | Potency [9] | Potency [10] | max response [11] -0.932% and 2.76% | Potency [12] | Potency [13] | Potency [14] | Potency [15] | outcome [18] | Potency [19]

NP(N)(=O)NC(=O)c1ccc(F)cc1
inactive: Potency [1] | Potency [2] | Potency [3] | activity change, positive = activation ([4]; at 42.5 µM (top of the series)) -0.0729% | Potency [5] | Potency [6] | Potency [16] | Potency [7] | Potency [8] | Potency [9] | Potency [10] | max response [11] 1.36% | Potency [17] | Potency [12] | Potency [13] | Potency [14] | Potency [15] | outcome [18] | Potency [19]
